# Measurements taken from ChEMBL document CHEMBL1961873, “Compounds: GSK PKIS; Assays: Nanosyn kinase panel” (2012).
# Experiments:
# [1] = target: Rho-associated protein kinase 1 (Homo sapiens) (UniProt Q13464); settings: at 1 µM;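 further: reported values are mean percent inhibition of ROCK1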
# [2] = target: Rho-associated protein kinase 2 (Homo sapiens) (UniProt O75116); settings: at 0.1 µM
# [3] = target: Rho-associated protein kinase 2 (Homo sapiens) (UniProt O75116); settings: at 1 µM
# [4] = target: Ribosomal protein S6 kinase alpha-1 (Homo sapiens) (UniProt Q15418); settings: at 0.1 µM
# [5] = target: Ribosomal protein S6 kinase alpha-1 (Homo sapiens) (UniProt Q15418); settings: at 1 µM
# [6] = target: Ribosomal protein S6 kinase alpha-3 (Homo sapiens) (UniProt P51812); settings: at 0.1 µM
# [7] = target: Ribosomal protein S6 kinase alpha-3 (Homo sapiens) (UniProt P51812); settings: at 1 µM
# [8] = target: Ribosomal protein S6 kinase alpha-2 (Homo sapiens) (UniProt Q15349); settings: at 0.1 µM
# [9] = target: Ribosomal protein S6 kinase alpha-2 (Homo sapiens) (UniProt Q15349); settings: at 1 µM
# [10] = target: Ribosomal protein S6 kinase alpha-6 (Homo sapiens) (UniProt Q9UK32); settings: at 0.1 µM
# [11] = target: Ribosomal protein S6 kinase alpha-6 (Homo sapiens) (UniProt Q9UK32); settings: at 1 µM
# [12] = target: T1, Serine/threonine-protein kinase Sgk1 (Homo sapiens) (UniProt O00141); settings: at 0.1 µM
# T1 sequence (whole entry): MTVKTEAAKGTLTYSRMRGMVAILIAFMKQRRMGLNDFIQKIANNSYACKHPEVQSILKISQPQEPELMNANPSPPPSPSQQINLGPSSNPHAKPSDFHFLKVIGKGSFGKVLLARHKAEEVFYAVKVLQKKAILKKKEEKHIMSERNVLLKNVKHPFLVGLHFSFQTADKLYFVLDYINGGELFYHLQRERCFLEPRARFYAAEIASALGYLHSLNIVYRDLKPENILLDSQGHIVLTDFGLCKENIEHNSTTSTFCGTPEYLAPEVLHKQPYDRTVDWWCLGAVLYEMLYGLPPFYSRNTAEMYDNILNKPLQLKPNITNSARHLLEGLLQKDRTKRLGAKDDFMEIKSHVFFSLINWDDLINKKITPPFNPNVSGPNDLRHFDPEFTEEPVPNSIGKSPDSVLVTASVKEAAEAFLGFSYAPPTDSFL
# [13] = target: T1, Serine/threonine-protein kinase Sgk1 (Homo sapiens); settings: at 1 µM
# [14] = target: T2, Serine/threonine-protein kinase Sgk2 (Homo sapiens) (UniProt Q9HBY8); settings: at 0.1 µM
# T2 sequence (whole entry): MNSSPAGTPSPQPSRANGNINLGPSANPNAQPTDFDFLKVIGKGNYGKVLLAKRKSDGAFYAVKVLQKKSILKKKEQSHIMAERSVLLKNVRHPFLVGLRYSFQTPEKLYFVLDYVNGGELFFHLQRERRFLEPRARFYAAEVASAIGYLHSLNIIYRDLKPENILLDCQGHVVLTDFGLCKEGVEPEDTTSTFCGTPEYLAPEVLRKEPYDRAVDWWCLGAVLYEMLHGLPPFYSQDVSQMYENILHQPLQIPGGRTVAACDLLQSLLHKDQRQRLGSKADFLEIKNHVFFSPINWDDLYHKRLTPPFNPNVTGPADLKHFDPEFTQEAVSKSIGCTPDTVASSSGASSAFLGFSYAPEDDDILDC
# [15] = target: T2, Serine/threonine-protein kinase Sgk2 (Homo sapiens); settings: at 1 µM
# [16] = target: T3, Serine/threonine-protein kinase Sgk3 (Homo sapiens) (UniProt Q96BR1); settings: at 0.1 µM
# T3 sequence (whole entry): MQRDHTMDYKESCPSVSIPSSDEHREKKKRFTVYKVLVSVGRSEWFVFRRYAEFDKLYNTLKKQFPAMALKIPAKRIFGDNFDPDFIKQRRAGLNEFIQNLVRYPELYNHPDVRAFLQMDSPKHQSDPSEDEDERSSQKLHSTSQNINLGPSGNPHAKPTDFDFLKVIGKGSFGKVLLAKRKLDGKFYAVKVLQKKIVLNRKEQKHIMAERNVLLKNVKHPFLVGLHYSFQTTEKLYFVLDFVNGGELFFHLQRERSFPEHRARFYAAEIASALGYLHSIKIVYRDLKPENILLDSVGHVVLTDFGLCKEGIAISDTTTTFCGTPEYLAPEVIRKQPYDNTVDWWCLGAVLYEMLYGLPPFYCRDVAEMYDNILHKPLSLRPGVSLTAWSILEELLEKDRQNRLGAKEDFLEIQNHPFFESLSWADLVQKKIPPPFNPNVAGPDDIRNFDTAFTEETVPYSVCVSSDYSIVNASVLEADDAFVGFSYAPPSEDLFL
# [17] = target: T3, Serine/threonine-protein kinase Sgk3 (Homo sapiens); settings: at 1 µM
# [18] = target: 5'-AMP-activated protein kinase catalytic subunit alpha-1 (Homo sapiens) (UniProt Q13131); settings: at 0.1 µM
# [19] = target: 5'-AMP-activated protein kinase catalytic subunit alpha-1 (Homo sapiens) (UniProt Q13131); settings: at 1 µM
# [20] = target: 5'-AMP-activated protein kinase catalytic subunit alpha-2 (Homo sapiens) (UniProt P54646); settings: at 0.1 µM;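 further: mean inhibition measured on the AMPK complex of alpha2, beta1 and gamma1 subunits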
# 5'-AMP-activated protein kinase catalytic subunit alpha-2 (Homo sapiens), sequence (P54646 whole entry, looked up): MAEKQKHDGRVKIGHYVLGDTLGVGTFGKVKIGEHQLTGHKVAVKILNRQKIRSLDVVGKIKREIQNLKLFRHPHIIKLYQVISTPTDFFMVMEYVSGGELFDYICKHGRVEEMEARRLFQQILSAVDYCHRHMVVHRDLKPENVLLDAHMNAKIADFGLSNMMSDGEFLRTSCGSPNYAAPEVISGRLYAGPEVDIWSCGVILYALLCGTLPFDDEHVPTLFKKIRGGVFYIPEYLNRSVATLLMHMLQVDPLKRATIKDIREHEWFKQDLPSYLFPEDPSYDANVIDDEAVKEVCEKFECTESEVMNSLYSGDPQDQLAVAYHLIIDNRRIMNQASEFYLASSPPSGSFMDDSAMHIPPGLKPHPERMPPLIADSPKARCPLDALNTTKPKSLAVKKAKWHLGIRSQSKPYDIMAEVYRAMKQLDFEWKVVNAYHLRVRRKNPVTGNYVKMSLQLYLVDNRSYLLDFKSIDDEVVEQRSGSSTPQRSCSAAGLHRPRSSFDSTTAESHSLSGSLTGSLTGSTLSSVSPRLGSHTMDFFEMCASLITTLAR
# Ribosomal protein S6 kinase alpha-3 (Homo sapiens), sequence (P51812 whole entry): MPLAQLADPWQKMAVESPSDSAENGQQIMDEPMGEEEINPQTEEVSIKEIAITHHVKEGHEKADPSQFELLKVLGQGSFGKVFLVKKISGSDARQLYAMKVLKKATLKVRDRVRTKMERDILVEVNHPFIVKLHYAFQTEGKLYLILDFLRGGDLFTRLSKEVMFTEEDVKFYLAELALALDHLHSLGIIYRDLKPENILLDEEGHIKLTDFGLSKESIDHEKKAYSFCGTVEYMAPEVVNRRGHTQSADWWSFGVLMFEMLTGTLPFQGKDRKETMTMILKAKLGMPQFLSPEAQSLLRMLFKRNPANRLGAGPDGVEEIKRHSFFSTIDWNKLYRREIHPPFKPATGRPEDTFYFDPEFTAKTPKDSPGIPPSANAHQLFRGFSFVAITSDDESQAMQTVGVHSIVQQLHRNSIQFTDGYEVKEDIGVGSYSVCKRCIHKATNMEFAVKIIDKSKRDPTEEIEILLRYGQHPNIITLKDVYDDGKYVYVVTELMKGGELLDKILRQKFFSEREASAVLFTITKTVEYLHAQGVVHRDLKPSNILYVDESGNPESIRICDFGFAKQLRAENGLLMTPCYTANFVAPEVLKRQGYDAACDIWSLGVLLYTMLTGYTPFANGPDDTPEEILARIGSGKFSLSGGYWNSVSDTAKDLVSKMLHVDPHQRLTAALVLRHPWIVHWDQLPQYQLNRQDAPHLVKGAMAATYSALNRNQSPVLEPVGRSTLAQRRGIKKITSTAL
# Ribosomal protein S6 kinase alpha-1 (Homo sapiens), sequence (Q15418 whole entry): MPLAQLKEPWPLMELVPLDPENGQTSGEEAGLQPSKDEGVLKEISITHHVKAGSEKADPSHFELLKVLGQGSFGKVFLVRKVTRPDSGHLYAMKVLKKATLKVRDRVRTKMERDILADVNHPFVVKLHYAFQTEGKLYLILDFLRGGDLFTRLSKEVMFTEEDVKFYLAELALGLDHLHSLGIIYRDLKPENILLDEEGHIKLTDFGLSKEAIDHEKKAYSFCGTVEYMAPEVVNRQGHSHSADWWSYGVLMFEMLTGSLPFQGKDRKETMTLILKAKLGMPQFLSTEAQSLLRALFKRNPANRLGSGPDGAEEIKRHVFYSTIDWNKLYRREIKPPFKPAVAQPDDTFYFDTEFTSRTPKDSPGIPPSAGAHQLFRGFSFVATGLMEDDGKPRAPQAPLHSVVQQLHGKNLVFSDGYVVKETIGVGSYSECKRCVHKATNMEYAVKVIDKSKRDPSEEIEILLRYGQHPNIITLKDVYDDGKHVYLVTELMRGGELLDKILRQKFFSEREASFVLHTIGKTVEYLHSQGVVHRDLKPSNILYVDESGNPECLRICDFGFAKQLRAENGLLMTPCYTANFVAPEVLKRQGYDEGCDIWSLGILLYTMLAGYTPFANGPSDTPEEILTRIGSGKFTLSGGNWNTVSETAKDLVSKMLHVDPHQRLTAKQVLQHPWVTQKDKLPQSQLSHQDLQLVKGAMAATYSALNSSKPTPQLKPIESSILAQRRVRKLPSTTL
# Rho-associated protein kinase 2 (Homo sapiens), sequence (O75116 whole entry, looked up): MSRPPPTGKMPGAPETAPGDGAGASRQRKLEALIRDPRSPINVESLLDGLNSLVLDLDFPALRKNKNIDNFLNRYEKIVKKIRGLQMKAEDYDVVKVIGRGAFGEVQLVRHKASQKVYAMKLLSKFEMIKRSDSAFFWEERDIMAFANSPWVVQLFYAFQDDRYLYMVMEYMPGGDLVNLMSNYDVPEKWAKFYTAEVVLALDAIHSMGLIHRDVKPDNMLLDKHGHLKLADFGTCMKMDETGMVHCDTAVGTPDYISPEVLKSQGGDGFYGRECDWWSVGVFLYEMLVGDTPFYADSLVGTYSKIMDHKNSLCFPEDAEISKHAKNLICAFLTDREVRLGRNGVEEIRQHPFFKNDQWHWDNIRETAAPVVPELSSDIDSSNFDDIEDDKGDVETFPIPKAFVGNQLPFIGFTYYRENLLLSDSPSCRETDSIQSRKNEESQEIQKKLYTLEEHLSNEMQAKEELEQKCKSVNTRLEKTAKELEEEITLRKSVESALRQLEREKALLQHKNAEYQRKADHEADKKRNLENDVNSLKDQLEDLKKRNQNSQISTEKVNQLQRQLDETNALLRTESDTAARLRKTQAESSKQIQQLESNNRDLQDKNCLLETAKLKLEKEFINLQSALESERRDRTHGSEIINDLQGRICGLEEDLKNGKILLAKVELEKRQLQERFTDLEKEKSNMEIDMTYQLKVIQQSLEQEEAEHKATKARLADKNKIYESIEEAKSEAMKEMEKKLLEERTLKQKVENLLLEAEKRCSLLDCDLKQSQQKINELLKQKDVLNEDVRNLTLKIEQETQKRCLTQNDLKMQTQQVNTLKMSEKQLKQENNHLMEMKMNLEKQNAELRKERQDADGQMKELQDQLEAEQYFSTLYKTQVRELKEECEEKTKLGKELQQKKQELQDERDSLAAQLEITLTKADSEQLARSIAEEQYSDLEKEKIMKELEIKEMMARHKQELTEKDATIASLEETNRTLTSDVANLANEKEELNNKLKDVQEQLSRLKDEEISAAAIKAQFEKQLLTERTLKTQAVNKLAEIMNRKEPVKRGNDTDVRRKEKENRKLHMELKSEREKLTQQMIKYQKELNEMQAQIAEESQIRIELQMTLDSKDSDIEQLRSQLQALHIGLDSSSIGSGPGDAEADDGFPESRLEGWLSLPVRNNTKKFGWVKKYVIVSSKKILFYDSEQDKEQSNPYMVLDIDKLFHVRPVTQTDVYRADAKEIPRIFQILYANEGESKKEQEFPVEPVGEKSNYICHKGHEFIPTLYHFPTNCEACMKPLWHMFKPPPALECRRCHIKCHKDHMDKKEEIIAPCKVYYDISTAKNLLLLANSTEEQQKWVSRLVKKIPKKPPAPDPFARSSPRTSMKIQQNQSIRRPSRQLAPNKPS
# Ribosomal protein S6 kinase alpha-2 (Homo sapiens), sequence (Q15349 whole entry): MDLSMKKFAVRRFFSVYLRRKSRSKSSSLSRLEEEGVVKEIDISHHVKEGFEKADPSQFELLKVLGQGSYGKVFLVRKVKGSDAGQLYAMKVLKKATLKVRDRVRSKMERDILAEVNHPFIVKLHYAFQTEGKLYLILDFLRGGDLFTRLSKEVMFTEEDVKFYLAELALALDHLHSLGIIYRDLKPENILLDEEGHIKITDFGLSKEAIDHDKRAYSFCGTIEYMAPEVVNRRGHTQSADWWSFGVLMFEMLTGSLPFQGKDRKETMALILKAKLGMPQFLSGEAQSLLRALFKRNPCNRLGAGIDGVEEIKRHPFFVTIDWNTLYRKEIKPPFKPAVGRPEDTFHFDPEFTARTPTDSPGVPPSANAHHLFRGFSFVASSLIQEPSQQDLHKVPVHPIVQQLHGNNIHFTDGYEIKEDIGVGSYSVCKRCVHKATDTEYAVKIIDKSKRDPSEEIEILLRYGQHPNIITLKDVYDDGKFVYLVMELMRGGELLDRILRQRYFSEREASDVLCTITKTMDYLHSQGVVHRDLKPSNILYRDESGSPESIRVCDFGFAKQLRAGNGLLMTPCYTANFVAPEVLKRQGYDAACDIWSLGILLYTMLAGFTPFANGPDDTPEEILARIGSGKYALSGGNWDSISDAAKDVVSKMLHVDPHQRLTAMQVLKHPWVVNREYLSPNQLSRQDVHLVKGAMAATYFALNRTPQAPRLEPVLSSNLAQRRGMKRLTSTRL
# 5'-AMP-activated protein kinase catalytic subunit alpha-1 (Homo sapiens), sequence (Q13131 whole entry, looked up): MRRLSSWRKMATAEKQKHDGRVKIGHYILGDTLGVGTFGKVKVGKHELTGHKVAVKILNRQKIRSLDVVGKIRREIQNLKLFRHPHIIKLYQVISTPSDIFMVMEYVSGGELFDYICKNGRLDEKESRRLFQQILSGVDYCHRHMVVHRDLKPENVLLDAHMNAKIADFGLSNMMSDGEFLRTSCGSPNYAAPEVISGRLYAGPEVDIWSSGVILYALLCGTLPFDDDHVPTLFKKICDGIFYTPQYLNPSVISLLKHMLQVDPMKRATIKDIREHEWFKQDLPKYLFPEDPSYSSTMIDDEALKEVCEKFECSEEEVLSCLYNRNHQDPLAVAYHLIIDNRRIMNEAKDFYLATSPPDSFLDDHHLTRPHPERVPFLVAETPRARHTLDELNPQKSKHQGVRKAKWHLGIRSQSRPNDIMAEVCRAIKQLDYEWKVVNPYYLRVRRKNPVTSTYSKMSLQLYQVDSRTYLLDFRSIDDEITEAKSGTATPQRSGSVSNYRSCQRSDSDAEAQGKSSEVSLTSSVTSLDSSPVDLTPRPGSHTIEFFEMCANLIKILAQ
Structure (SMILES),inhibition [1],inhibition [2],inhibition [3],inhibition [4],inhibition [5],inhibition [6],inhibition [7],inhibition [8],inhibition [9],inhibition [10],inhibition [11],inhibition [12],inhibition [13],inhibition [14],inhibition [15],inhibition [16],inhibition [17],inhibition [18],inhibition [19],inhibition [20]
Fc1ccc(-c2c(-c3ccncc3)nc3n2CCS3)cc1,13.8%,11.2%,16.1%,3.39%,6.17%,3.04%,6%,2.43%,3.27%,1.3%,2.25%,3.2%,4.05%,1.42%,3.7%,1.96%,5.06%,3.33%,6.81%,3.93%
Cc1ccc(C(=O)NC(C)C)cc1-c1ccc(C(=O)NCC2CC2)cc1,-0.1%,-1.71%,-1.76%,1.38%,-0.32%,1.65%,1.68%,-0.25%,0.47%,-0.44%,0.59%,0.01%,-0.09%,-3.55%,-7.09%,-5.05%,-2.17%,-1.19%,-1.42%,-0.98%
NC(=O)c1cc(-c2ccncc2)cc(-c2ccccc2)c1N,6.72%,3.44%,9.1%,1.01%,-1.21%,1.46%,1.47%,3.07%,2.57%,2.79%,2.63%,4.37%,2.48%,4.36%,3.52%,2.61%,5.81%,3.6%,2.86%,4.45%
